High-throughput results (PubChem)
Most compounds without a hit are left out; they make up all but 2.4% or so of the library.
POLI inh: blocks human DNA polymerase iota activity. Q9UNA4. Potency, µM (titrated, usually from 115 µM), without a hit: at the highest dose activity, negative = inhibition, hits mostly inhibitors. Pol iota fluorescent replication assay, 10 min. 1% of 390,000 active
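Fluorescent replication assay read twice, at 0 min and 10 min after adding 50 nM (final) substrate. Enzyme (10 nM) and compounds were first incubated 15 min at room temperature; enzyme-free buffer wells were negative controls.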
POLH inh: inhibitors of human DNA polymerase eta. recombinant Pol eta, fluorescent DNA replication assay. 1.2% of 390,000 active. Potency, µM (doses to about 114 µM), inactives show top-dose activity change, negative = inhibition, hits mostly inhibitors. Q9Y253. AID 588591; also: % is scaled to controls: 0 for no effect and ±100 for the full control effect
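Pol eta at 10 nM preincubated with compounds 15 min at room temperature; reaction started with fluorescent substrate (50 nM final) and read kinetically at 0 and 10 min.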
POLB inh: blocks human DNA polymerase beta activity. P06746. Pol beta primer extension/strand displacement, fluorescence kinetic. Potency, µM (doses to about 114 µM), inactives show at the highest dose activity change, negative = inhibition, actives largely listed as inhibitors. 1.3% of 340,000 active. AID 485314; also: % is scaled to controls: 0 for no effect and ±100 for the full control effect
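Curves were derived by four-parameter Hill fits of normalized qHTS data. The kinetic fluorescent primer-extension read was taken at 0 and 10 min after 50 nM substrate, following a 15 min room-temperature preincubation of 10 nM enzyme with compounds.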
Pol kappa inh: inhibitors of human DNA polymerase kappa. purified Pol kappa, fluorescent DNA synthesis assay, 10 min. Potency, µM (highest dose often 107 µM), inactives show top-dose activity, negative = inhibition, actives largely listed as inhibitors. 0.53% of 400,000 active. AID 588579; also: % is scaled to controls: 0 for no effect and ±100 for the full control effect
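Fluorescent qHTS in 1536-well format: enzyme (10 nM) and compound sat 15 min at room temperature before 50 nM substrate (final) was added. Signal taken at 0 and 10 min; no-enzyme buffer wells were negative controls.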
APEX1 inh: APE1 (human) endonuclease inhibition | Potency, µM (titrated, usually from 65.8 µM), for the others: at the top dose activity change, negative = inhibition, hits mostly inhibitors | AID 2517 | 0.35% of 350,000 active | P27695 | recombinant APE1, TAMRA/BHQ-2 abasic DNA cleavage fluorescence;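 also: plate controls were vehicle for no effect and reference inhibitor for full effect; nearly all actives have a fitted effect of over 55% in size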
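Quantitative HTS: incision of a TAMRA/BHQ-2 double-stranded substrate bearing a tetrahydrofuran abasic site by 0.75 nM APE1 raises fluorescence. Substrate 50 nM final, added after 15 min compound preincubation at room temperature; progress as third-minus-first kinetic read difference.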
GLS inh: glutaminase GLS (human) inhibition; O94925; GLS enzymatic activity, qHTS titration; Potency, µM (titrated, usually from 45.5 µM), for the others: at the highest dose activity change, negative = inhibition, most hits filed as inhibitors; 0.21% of 410,000 active; AID 624170; also: % is scaled to controls: 0 for no effect and ±100 for the full control effect
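hKGA in 45 mM KH2PO4 (pH 8.2), 0.02% Tween-20 with compound, then 1mM L-Glutamine (stock as added) plus glutamate oxidase/HRP/Amplex red coupling mix. Fluorescence read initially and after 30 min at RT; signal change reflects glutamate formation.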
Active calls of the source: *; ? = inconclusive; / = no result shown; ! = not active in a repeat; [ ] = another dose, or the depositor's remark. Calls follow the shape of the dose curve; as a rule, active = well fitted curve in the direction sought with a large enough effect; inconclusive = small, poorly fitted or top-dose-only effect, or another doubt; inactive = no such curve, though single readings can be large; an effect the other way counts as inactive or inconclusive. Potency is read from the fitted curve at half-maximal effect.

SMILES | POLI inh | POLH inh | POLB inh | Pol kappa inh | APEX1 inh | GLS inh
O=C1NC(=O)C(=O)C(=O)N1 | / | / | / | 4%[60.1 µM] | -16% | /
COc1ccc(-n2c(O)c(/C=C3\C=Nc4ccc(Br)cc43)c(=O)[nH]c2=O)cc1 | 7.9µM* | -16% | -13% | -5% | 10% | -7%
O=C1NC(=O)C(Nc2ccccc2)C(=O)N1 | 3.2µM* | 4% | / | -6% | / | 5%
CN(C)[C@H]1C(=O)C(C(N)=O)=C(O)[C@]2(O)C(=O)C3=C(O)c4c(O)cccc4[C@@](C)(O)[C@H]3C[C@@H]12 | / | / | / | -8%[12 µM] | / | -22%[20 µM]
CCOc1ccc(N2C(=O)/C(=C\c3cccs3)C(=O)NC2=S)cc1 | 18µM* | -15% | ? | -9% | -6% | -11%
CC/C(=C\C=C\[C@@H]1C=C[C@@H]2CCC[C@H]2[C@@H]1C(=O)c1ccc[nH]1)[C@@H]1O[C@@H]([C@@H](C)C(=O)O)CC[C@@H]1C | ? | 89µM* | ? | ? | -13% | ?
O=C(O)COc1ccc(Br)cc1C(c1c(C(=O)O)[nH]c2ccccc12)c1c(C(=O)O)[nH]c2ccccc12 | ? | 89µM* | 10% | ? | 14% | 9%
CN(C)[C@@H]1C(=O)C(C(N)=O)=C(O)[C@@]2(O)C(=O)C3=C(O)c4c(O)cccc4[C@@](C)(O)[C@H]3C[C@@H]12 | / | / | / | / | -10%[21 µM] | /
CC(C)(C)c1cc(C=C(C#N)C#N)cc(C(C)(C)C)c1O | 1% | -15% | 10%[57.1 µM] | 2%[60.1 µM] | ? | -8%
C#CCOCCOCCOCCNc1nc(N2CCN(C(=O)CCCCCCCCCCNC(=O)[C@H]([C@@H](C)CC)n3cc(CCCCN=C(N)N)nn3)CC2)nc(N2CCN(C(=O)CCCCCCCCCCNC(=O)[C@H](CO)n3cc(CCCCCN)nn3)CC2)n1 | ? | 79µM* | / | 12% | ? | ?
C=CCn1c(O)c(C(C)=Nc2ccc(C(=O)OCC)cc2)c(=O)[nH]c1=O | 1% | -13% | -11% | 3% | 3% | -1%
COc1ccc(-n2c(O)c(/C=C3\C=Nc4ccccc43)c(=O)[nH]c2=O)cc1 | ? | ? | -21% | -5% | -10% | -2%
O=C(CCN1CC2CCC(CC2)C1)c1cccs1 | 15% | -2% | / | -4% | / | -6%
CC(=O)O.CC(=O)O.[Cd] | / | / | / | 10µM* | 4µM* | /
CCNC(=O)N1Cc2ccccc2-n2nncc2C1 | / | -8% | / | / | / | -2%
CN(C)C1C(=O)C(C(N)=O)=C(O)[C@@]2(O)C(=O)C3=C(O)c4c(O)cccc4[C@@](C)(O)C3[C@H](O)C12 (some centres undefined) | / | / | / | 10µM* | 12% | /
Cc1ccc(NC2C(=O)NC(=O)NC2=O)cc1 | 0.71µM* | 79µM* | / | -15% | / | 0%
CCOc1ccc(N2C(=O)/C(=C/c3ccco3)C(=O)NC2=S)cc1 | -96% | -101% | 13µM* | 1.6µM* | 21µM* | 1.8µM*
NCC(=O)c1ccc(Br)cc1 | -16% | / | / | -4% | / | /
N#CC(C#N)=Cc1ccc(O)c(O)c1 | ? | 7.9µM*! | -12%[57.1 µM] | 11µM*! | ? | 8%
O=c1[nH]c(=S)[nH]c(O)c1N=Nc1ccc(S(=O)(=O)N2CCOCC2)cc1 | ? | 50µM* | ? | 3% | ? | 6%
O=c1[nH]c(=O)n(-c2ccccc2F)c(O)c1/C=C1\C=Nc2ccccc21 | ? | -8% | 2% | 0% | 32% | 4%
COc1ccc(C(=O)C2CCCN(Cc3ccon3)C2)c(OC)c1 (centres undefined) | 89µM* | ? | 0% | ? | -1% | -14%
COCCCn1c(N)c(C(=O)Nc2ccccc2)c2nc3ccccc3nc21 | 14µM* | -18% | 4% | -5% | -2% | -6%
CN(C)[C@@H]1C(=O)C(C(N)=O)=C(O)[C@]2(O)C(=O)C3=C(O)c4c(O)cccc4[C@@](C)(O)[C@H]3[C@H](O)[C@@H]12 | / | / | / | 4.7µM* | ? | /
SMILES | POLI inh | POLH inh | POLB inh | Pol kappa inh | APEX1 inh | GLS inh
S=c1[nH]nc(-c2cccs2)n1C1CCCCC1 | 151% | -1% | 5% | -13% | -5% | 17%
COC(=O)C1=C(c2c(C)noc2C)C[C@@H]2CC[C@H]1N2C(=O)NCCOc1ccc(OC)cc1 | 10% | -9% | / | -7% | 2% | 5%
CC(=O)N1CC(=O)Nc2ccc(Cl)cc2C1c1ccc(F)cc1 (centres undefined) | 11% | -6% | 24% | -6% | 10% | -5%
CC(C)Sc1nnc([C@@H](N)Cc2ccccc2)o1 | 9% | -9% | -7% | -8% | 3% | -1%
O=c1[nH]c(=S)[nH]c(O)c1N=Nc1cc(S(=O)(=O)Nc2ccc(Cl)cc2)ccc1Cl | ? | 79µM* | / | -25% | -11% | 88%
O=C(O)/C=C\C(=O)O | -15% | -6% | / | 2% | -13% | 2%
O=C1NC(=S)NC(=O)C1=Cc1ccc(Br)s1 | ? | 22µM* | 9% | ? | -2% | -7%
C=C1C(=O)OC2CC3(C)OC3CCC(C)=CC(OC(C)=O)C12 (centres undefined) | 5% | -14% | / | -2% | / | 6%
CCCCCn1c(=O)c(C(=O)Nc2ccccc2N)c(O)c2ccccc21 | -14% | -1% | -6% | -7% | 5% | -2%
COc1ccc(N2C(=O)/C(=C/c3ccc(OC)c(OC)c3)C(=O)NC2=S)cc1 | ? | 3% | 11% | -2% | -3% | -20%
COC(=O)c1ccccc1OP(=O)(c1cccc([N+](=O)[O-])c1)c1cccc([N+](=O)[O-])c1 | 112% | -5% | -1% | -5% | 0% | 24%
c1ccc(C2c3ccccc3-n3nncc3CN2CC2CCCCC2)cc1 (centres undefined) | -9% | -9% | / | -24% | / | 9%
C=C1C(=O)O[C@@H]2C[C@@H](C)[C@H]3C=CC(=O)[C@]3(O)C[C@@H]12 | ? | 32µM* | -1% | -26% | ? | -26%
COc1cc(C=C(C#N)C#N)cc(O)c1O | ? | 11µM* | -11%[57.1 µM] | / | -6% | /
Cc1cccc(NC(=O)CSc2nnc(C)c(=O)n2N)c1C | 11% | -7% | 23% | -5% | 16% | 2%
O=Cc1c(C(=O)O)n(Cc2ccc(Cl)cc2)c2ccccc12 | ? | 50µM* | ? | -16% | 0% | 23%
O=C1NC(=S)N(c2ccccc2F)C(=O)/C1=C\c1cccs1 | ? | -3% | 5% | -10% | -5% | -14%
O=C1NC(=S)SC1=Cc1ccc(N(CCCl)CCCl)cc1 | 16µM* | 79µM* | / | ? | / | 4%
O=C1CC(O)(CF)CCO1 (centres undefined) | / | / | / | 16%[60.1 µM] | 21% | /
